# Screening results from PubChem.
# The sample as a whole holds a higher share of hits than the screen did.
# Dicer processing: human Dicer pre-microRNA cleavage inhibition | cat-ELCCA pre-miR-21 Dicer processing, chemiluminescence; hits give high values | z-score at 25 µM | hit rate 6% among 47,000 | AID 1347074; in the data active = z-score above about 3, passing the limit was not always enough;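 also: plate controls were vehicle for no effect and no enzyme for full effect; higher signal means more uncleaved substrate so more Dicer inhibition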
# * = called active by the depositor.
SMILES,Dicer processing
Cc1ccccc1NCc1c(C#N)c2ccccc2n1C,3.5*
Cc1ccc2occ(C3Nc4ccccc4NC4=C3C(=O)CC(c3ccccc3)C4)c(=O)c2c1 (stereo not given),1.1
Cc1cn(COCCO)c(=O)[nH]c1=O,2.5
O=C(O)CN1C(=O)CC(Cc2ccc(Br)cc2)C1=O (stereo not given),2.5
CCOC(=O)c1ccc(N2C(=O)CS(=O)(=O)CC2=O)cc1,0.51
CCSc1nnc2c(n1)OC(c1ccc(O)cc1)Nc1ccccc1-2 (stereo not given),-0.74
COC(=O)c1ccc(C(F)(F)C(F)(F)c2ccc(C(=O)OC)cc2)cc1,0.5
C=CCSc1n[nH]c(=O)n1C1CCCCC1,-1.1
COc1ccc(CN2C(=O)c3oc4ccc(C)cc4c(=O)c3C2c2ccc(O)cc2)cc1 (stereo not given),-1.6
CCc1c(C)nc(SCc2ccc(C)cc2)c(C#N)c1C,1.2
CS(=O)(=O)/C(C#N)=C/Nc1ncccn1,-2.5
Cc1nc2ccccc2c(C(=O)O)c1N,-2.8
COc1ccccc1N1CCN(Cc2ccc3ccccc3c2)CC1,1.9
COc1cc(OC)cc(-c2nc3n(n2)C(c2cc(OC)ccc2OC)C(C(N)=O)=C(C)N3)c1 (stereo not given),1.3
Cc1ccc(N2C(=O)C3C4C=CC(O4)C3C2=O)cc1C (stereo not given),0.04
N#Cc1cccc2c(Oc3ccccc3)cc(C(F)(F)F)nc12,-1.1
COc1ccc(C2C(C(=O)c3ccco3)=C(O)C(=O)N2Cc2cccnc2)cc1 (stereo not given),-5.8
Cc1ccc(S(=O)(=O)/C(C#N)=C/Nc2cc(C(F)(F)F)cc(C(F)(F)F)c2)cc1,3.7*
COc1ccc(C2CC(=O)C3=C(C2)Nc2ccccc2NC3c2ccc(O)cc2)cc1 (stereo not given),0.33
Cc1ccc(S(=O)(=O)NNC(=S)Nc2cc(C(F)(F)F)cc(C(F)(F)F)c2)cc1,3.7*
COc1ccccc1C(C[N+](=O)[O-])c1c(N)n(C)c(=O)n(C)c1=O (stereo not given),-1.7
O=C(CN1CCOCC1)N1c2ccccc2CCc2ccccc21,2.6
Cc1cccc(C)c1NC(=O)c1snnc1C,0.06
COc1cc(C2Nc3ccc4ncccc4c3C3=C2C(=O)CC(c2ccccc2)C3)ccc1OC(C)=O (stereo not given),0.01
COc1ccc(CNCc2ccc3c(c2)OCO3)cc1,0.97
SMILES,Dicer processing
Cc1c(C(=O)O)c2cc(NS(=O)(=O)N(C)C)ccc2n1S(=O)(=O)N(C)C,-1.3
Nc1c(C(=O)NNC(=S)NCc2ccccc2)oc2nc(-c3ccc(Cl)cc3)cc(-c3ccccc3)c12,-0.19
CCOc1ccc(S(=O)(=O)n2c(C)nc3ccccc32)cc1,1.9
CCCC(=O)N(c1ccc2oc(=O)sc2c1)S(=O)(=O)c1ccc(OC)cc1,-2.1
O=C(O)c1ccc2nc(CCc3ccccc3)[nH]c2c1,-0.38
O=C(c1nc2ncccn2n1)N1CCc2ccccc2C1,2
CC1CN(c2ccc(Cl)cc2)c2nc3c(c(=O)n(CC(=O)O)c(=O)n3C)n2C1 (stereo not given),-0.03
CC(C)(C)c1cc(C(C)(C)C)n(C(=O)c2ccc(Cl)cc2)n1,0.49
CS/C(=C(/C#N)S(=O)(=O)C(C)C)N1CCOCC1,-1.3
COc1ccc(C(C)=O)cc1COc1cc(C)nc2ccc(Cl)cc12,-1.4
CSc1sc(NC(=O)Nc2ccc(Cl)cc2)cc1S(=O)(=O)C(C)C,3.9*
CCn1cc(C(=O)O)c(=O)c2cc(F)c(N3CCN(S(=O)(=O)c4ccc(Cl)cc4)CC3)cc21,3.5*
COc1n[nH]c(C(=O)Nc2ccccc2F)c1[N+](=O)[O-],1.1
Cc1cc(N=CNO)c2ccccc2n1,-0.52
COc1ccc(C2C=C(c3ccc(Cl)cc3)NC(=O)C2C#N)cc1 (stereo not given),4.4*
Cc1ccc(-c2nc(/N=C/NOC(=O)c3ccc([N+](=O)[O-])cc3)sc2C)cc1Cl,3.6*
CN(C)S(=O)(=O)N(CC(=O)Nc1ccc2c(c1)OCO2)c1ccccc1,-1.1
CCOC(=O)C1=C(C)Nc2nnnn2C1c1ccc(Cl)cc1 (stereo not given),2.4
C=CCNC(=O)c1ccccc1NC(=O)CN1C(=O)c2cccc3cccc1c23,0.78
c1ccc(-c2cc3ccccc3[nH]2)cc1,-0.6
COC(=O)CN(C#N)c1nc(C)cc(OC)n1,-0.77
Cc1ccc(/C=N/N2C(=O)/C(=C/c3ccccc3Cl)N=C2c2ccccc2)o1,-2.1
Cc1cc(C)c2c(N)c(C(N)=O)sc2n1,0.03
CCn1c2ccccc2c2cc(C3C(C(=O)OCCOC)=C(C)NC4=C3C(=O)CCC4)ccc21 (stereo not given),3.6*
CNc1ccc(Br)cc1C(O)c1ccccc1 (stereo not given),3.4*
CCOC(=O)C1=C(C)NC2=C(C(=O)CC(C)(C)C2)C1c1ccc(OCc2ccccc2)c(OC)c1 (stereo not given),4.3
COc1ccc2c(c1)-c1c(sn(-c3ccccc3OC)c1=S)C(C)(C)N2,6.6*
CSc1ccc(/C=C/c2noc(-c3ccccc3O)n2)cc1,-1.9
Cc1cc(C)nc(Nc2nc3ccccc3[nH]2)n1,3.7*
Nc1ccc2nc(-c3ccc(Cl)cc3)[nH]c2c1,2
